# According to PubChem BioAssay (NCI):
# Compounds without any hit were thinned out: in the full panel of roughly 83,000, 20% have a hit.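 In brief: 96-well plates, 48 h treatment, single concentration, percent growth endpoint.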 Unmarked numbers belong to inactive results. Activity calls are given as the source filed them. How the source made its calls: active means growth percent below 10; inactive means the rest.
# Tests used:
# Test in all cases: NCI-60 one-dose screen, 48 h (100 = growth as untreated, 0 = no growth, -100 = all killed)
# Conditions in all cases: 10 µM unless noted
# HCT-15 colon = tested on: HCT-15 colon
# HT29 colon = tested on: HT29 colon
# SNB-75 CNS = tested on: SNB-75 CNS
# U251 CNS = tested on: U251 CNS
# PC-3 prostate = tested on: PC-3 prostate
# SK-MEL-5 melanoma = tested on: SK-MEL-5 melanoma
# UACC-62 melanoma = tested on: UACC-62 melanoma
# LOX IMVI melanoma = tested on: LOX IMVI melanoma
# SK-MEL-28 melanoma = tested on: SK-MEL-28 melanoma
# SK-MEL-2 melanoma = tested on: SK-MEL-2 melanoma
# EKVX NSCLC = tested on: EKVX NSCLC
# SN12C renal = tested on: SN12C renal
# UO-31 renal = tested on: UO-31 renal
# TK-10 renal = tested on: TK-10 renal
# ACHN renal = tested on: ACHN renal
# CAKI-1 renal = tested on: CAKI-1 renal
# A498 renal = tested on: A498 renal
# CCRF-CEM leukemia = tested on: CCRF-CEM leukemia
# MOLT-4 leukemia = tested on: MOLT-4 leukemia
# SNB-19 CNS = tested on: SNB-19 CNS
SMILES,growth (HCT-15 colon),growth (HT29 colon),growth (SNB-75 CNS),growth (U251 CNS),growth (PC-3 prostate),growth (SK-MEL-5 melanoma),growth (UACC-62 melanoma),growth (LOX IMVI melanoma),growth (SK-MEL-28 melanoma),growth (SK-MEL-2 melanoma),growth (EKVX NSCLC),growth (SN12C renal),growth (UO-31 renal),growth (TK-10 renal),growth (ACHN renal),growth (CAKI-1 renal),growth (A498 renal),growth (CCRF-CEM leukemia),growth (MOLT-4 leukemia),growth (SNB-19 CNS)
O=C(O)c1cc2cc(OCc3ccccc3)ccc2[nH]1,92.3%,114%,87.8%,105%,102%,84.1%,79.3%,96.7%,48%,39.9%,87.3%,97.1%,74.4%,114%,98.7%,82.3%,98%,98.4%,99.5%,–
CCCCCCCCN=C(NCCCCCCCC)SCc1cccc2ccccc12,-78.1% (active),-24.4% (active),-88.4% (active),-98.7% (active),-93.2% (active),-95.3% (active),-82.2% (active),-96% (active),–,-89.8% (active),-66.4% (active),-88.1% (active),-57.2% (active),-94.8% (active),-91.8% (active),-84.9% (active),-80.4% (active),-2.17% (active),-11% (active),–
NNc1ccc(S(N)(=O)=O)cc1,110%,–,89.9%,–,90.2%,100%,–,86.4%,–,–,103%,–,91.6%,–,105%,97.8%,–,9.37% (active),102%,–
CCCCCc1c(C)[nH]c(/C=C2\N=C(c3ccc[nH]3)C=C2Oc2ccc(OC)cc2)c1C,-93.8% [100 µM] (active),-64% [100 µM] (active),-91.6% [100 µM] (active),–,-25.7% [100 µM] (active),-73.6% [100 µM] (active),-93.5% [100 µM] (active),-71.9% [100 µM] (active),-86.9% [100 µM] (active),-74.4% [100 µM] (active),–,-88.6% [100 µM] (active),-75.7% [100 µM] (active),-60.2% [100 µM] (active),-59.8% [100 µM] (active),-73.9% [100 µM] (active),-89.3% [100 µM] (active),–,-34% [100 µM] (active),–
O=C(Nc1ccccc1)c1cc2ccccc2s1,63.9%,104%,92.9%,89.4%,82%,56.7%,67.1%,83.4%,107%,72.2%,85.5%,91.4%,71.2%,98.7%,94.2%,78.8%,91.7%,44.3%,83.3%,–
O=C(Nc1cccc(-n2ccc3c(NC(=O)c4ccccc4)nccc32)c1)c1ccc(Cl)c(Cl)c1,-62% (active),–,2.32% (active),–,-60.5% (active),-100% (active),-61.3% (active),-84.4% (active),-60.4% (active),–,-33.3% (active),-83.8% (active),-78.1% (active),–,-75.9% (active),-71.7% (active),-2.71% (active),-41.6% (active),–,-40.3% (active)
CCOC(=O)c1cc(C(=O)OCC)c(C)nc1C,102%,104%,99%,103%,98.2%,107%,103%,107%,112%,124%,102%,105%,–,113%,112%,103%,110%,–,90.8%,–
COc1cc(-c2nc(-c3ccc(-c4nc5ccc(F)cc5[nH]4)cc3)no2)cc(OC)c1OC,19.4%,9.19% (active),76.6%,46.1%,6.63% (active),20.7%,20.9%,24.8%,60.6%,55.6%,46.9%,66.1%,19.8%,93%,36.7%,47.3%,71.2%,8.61% (active),21.1%,–
Cc1cc(O)ccc1Sc1ccccc1[N+](=O)[O-],92.7%,94.3%,94.8%,94.2%,82.3%,91.1%,76%,84.1%,101%,–,74.8%,–,52.7%,90.6%,87.4%,89.8%,87.6%,93.5%,115%,–
